# Results as given in ChEMBL document CHEMBL3988442, “University of Dundee, Small-Polar-MMV Screening Library” (2021).
# The campaign covered roughly 66,000 compounds. About 960 (1.5%) showed an effect of 50% or more. The entries come from a sample that favours strong results as a whole.
# System: Trypanosoma brucei
# Test: Trypanosoma brucei 72 hour study
# Type: functional, organism-based
# Set-up: scale not given: in the data most compounds retested in dose-response had high values
smiles,measurement,setting,value
CCCN1CCC(NC(=O)c2csc(C)c2C)CC1,Percent Effect,"30.3 µM, […]",-65.99%
COc1ccc(CN2CC(=O)N(c3ccc(C)cc3)CC2C)cc1O (stereo not drawn),Percent Effect,"30 µM, 30.03 µM",-20.88%
Cc1ccc(O[C@@H]2C[C@H]3CN(C(=O)c4cccnc4)CCN3C2)cc1.O=C(O)C(F)(F)F.O=C(O)C(F)(F)F,Percent Effect,"30 µM, 30.03 µM",12.8%
CN(C(=O)c1ncn2c1CN(C)S(=O)(=O)c1ccccc1-2)C1CC1.O=C(O)C(F)(F)F,Percent Effect,"30 µM, 30.03 µM",-19.09%
COc1cccc(C2CCCN2Cc2nnnn2C2CC2)c1 (stereo not drawn),Percent Effect,"30 µM, 30.03 µM",7.439%
Cc1cccc(C2(O)CCN(Cc3ccccc3N3CCCC3)CC2)c1,Percent Effect,"30.3 µM, […]",93.6%
CCCNC(=O)c1cc2c(c3ccccc3n2C)n1C(=O)N(C)C,Percent Effect,"30.3 µM, […]",27.2%
O=C(O)CCn1ccc2c(nnc3c(-c4ccc(F)cc4)cnn32)c1=O,Percent Effect,"30 µM, 30.03 µM",-41.42%
COc1cccc(CNc2cc(CO)ccc2Cl)c1,Percent Effect,"30.3 µM, […]",-53.68%
O=C(CCSc1ccccc1F)N1CCN(c2cnccn2)CC1,Percent Effect,"30 µM, 30.03 µM",98.54%
CC(C)c1cc(=O)[nH]c(-n2nc(C3CC3)cc2N)n1,Percent Effect,"30 µM, 30.03 µM",99.41%
CCOCC1CN(Cc2nccs2)Cc2nn(CC3CC3)cc21.O=C(O)C(F)(F)F (stereo not drawn),Percent Effect,"30 µM, 30.03 µM",-7.531%
O=C(NCc1ccco1)[C@@H]1CCO[C@@H]2CCN(CC3CC3)C[C@@H]21.O=C(O)C(F)(F)F,Percent Effect,"30 µM, 30.03 µM",-21.92%
CCc1csc(CNC2CCN(Cc3ccccc3)C2)n1 (stereo not drawn),Percent Effect,"30.3 µM, […]",-9.701%
Cc1nc(CN2CCCC(NCc3ccc(Cl)s3)C2)no1 (stereo not drawn),Percent Effect,"30.3 µM, […]",-4.21%
same,Percent Effect,"10 mM, 10 mM as filed; unlikely as a test dose",-21.78%
Cc1nc(CN2CCCC(NCc3csc(C(C)(C)C)n3)C2)no1 (stereo not drawn),Percent Effect,"30.3 µM, […]",71.04%
same,Percent Effect,"10 mM, 10 mM as filed; unlikely as a test dose",-25.98%
Cc1nc(CN2CCCC(NCc3ccsc3)C2)no1 (stereo not drawn),Percent Effect,"30 µM, 30.03 µM",-22.48%
Cc1nc(CN2CCCC(NCc3nc4ccccc4s3)C2)no1 (stereo not drawn),Percent Effect,"30.3 µM, […]",74.19%
same,Percent Effect,"10 mM, 10 mM as filed; unlikely as a test dose",66.41%
Cc1nc(CN2CCCC(NCc3cccc4ccccc34)C2)no1 (stereo not drawn),Percent Effect,"30.3 µM, […]",-31.57%
same,Percent Effect,"10 mM, 10 mM as filed; unlikely as a test dose",-42.23%
Cc1nc(CN2CCCC(NCc3cnc(C(C)(C)C)s3)C2)no1 (stereo not drawn),Percent Effect,"30.3 µM, […]",-11.81%
Cc1nc(CNC2CCN(Cc3ccccc3)C2)sc1C (stereo not drawn),Percent Effect,"30.3 µM, […]",100.1%
Cc1nc(CCNC2CCN(Cc3ccccc3)C2)sc1C (stereo not drawn),Percent Effect,"30.3 µM, […]",-17.04%
Nc1cc(N2CCCC(CO)(Cc3ccccc3F)C2)nc(N)n1 (stereo not drawn),Percent Effect,"30 µM, 30.03 µM",15.39%
CCn1nc2c(cc1=O)CN(Cc1coc(-c3ccccc3)n1)CC2,Percent Effect,"30.3 µM, […]",3.49%
CCOCC(=O)N1CCC2(CC1)COCCN2CCN(C)C.O=C(O)C(F)(F)F.O=C(O)C(F)(F)F,Percent Effect,"30.3 µM, […]",-7.88%
CCCNC(c1ccc(F)cc1)c1cccnc1.Cl.Cl (stereo not drawn),Percent Effect,"30 µM, 30.03 µM",-17.83%
CN(C)C(=O)c1ccc(C2CCCNC2)nc1.Cl.Cl (stereo not drawn),Percent Effect,"30.3 µM, […]",-34.47%
Cl.c1nc(CCC2CCCN2)cc(N2CCCCCC2)n1 (stereo not drawn),Percent Effect,"30.3 µM, […]",-0.6472%
CCN1CCC(CNC(=O)Nc2cccnc2OC)CC1,Percent Effect,"30.3 µM, […]",3.244%
COc1ncccc1NC(=O)NCC1CCS(=O)(=O)C1 (stereo not drawn),Percent Effect,"30 µM, 30.03 µM",51.37%
COc1ncccc1NC(=O)NCC1CC1,Percent Effect,"30.3 µM, […]",14.51%
CCOc1ccc(C(=O)N2CCCC(n3nc(C)nc3C)C2)cc1 (stereo not drawn),Percent Effect,10 µM,-77.91%
Cc1nnc(N2CCCC3(CN(c4ccccn4)CCO3)C2)o1.O=C(O)C(F)(F)F (stereo not drawn),Percent Effect,"30.3 µM, […]",1.863%
Cc1cc(NCc2cc(C)oc2C(F)(F)F)n2nc(C)cc2n1,Percent Effect,"30 µM, 30.03 µM",27.35%
COc1ccccc1C1(CNc2cc(C(=O)N(C)C)ccn2)CC1,Percent Effect,"30 µM, 30.03 µM",-21.75%
COc1ccccc1C1(CNc2ccnc(C(=O)N(C)C)c2)CC1,Percent Effect,"30 µM, 30.03 µM",98.99%
COc1ccccc1C1(CNc2ccc(C(=O)N(C)C)cn2)CC1,Percent Effect,"30 µM, 30.03 µM",-17.01%
Cc1cc(C)n(CC2CN(c3nnc(C)c(C)c3C#N)CCO2)n1 (stereo not drawn),Percent Effect,"30.3 µM, […]",5.324%
Cc1nc(CN2CCCC(C)(CO)C2)no1 (stereo not drawn),Percent Effect,"30 µM, 30.03 µM",-41.91%
COC(=O)C1CN(Cc2ccn(-c3ccc(F)cc3)n2)CCO1 (stereo not drawn),Percent Effect,"30 µM, 30.03 µM",-55.87%
CCC1(CO)CCCN(Cc2nccn2Cc2ccccc2)C1 (stereo not drawn),Percent Effect,"30 µM, 30.03 µM",-5.033%
COCCOc1ccc(C(=O)N2CCCC(n3cncn3)C2)cn1 (stereo not drawn),Percent Effect,"30.3 µM, […]",-14.96%
O=C(Nc1cnccn1)[C@@H]1CCO[C@@H]2CCN(Cc3ccsc3)C[C@@H]21.O=C(O)C(F)(F)F,Percent Effect,"30.3 µM, […]",-603.1%
CCN(Cc1ccc(C(C)=O)cc1)CC1CCOCC1,Percent Effect,"30 µM, 30.03 µM",98.5%
CN1CCCC[C@@H]2[C@H]1[C@@H](c1ccccc1)CCN2C(=O)c1cccnc1,Percent Effect,"30.3 µM, […]",-28.46%
COCCN1CCC(CNC(=O)c2cc(C)cc(C)c2)C1 (stereo not drawn),Percent Effect,"30 µM, 30.03 µM",28.41%
O=C(O)C(F)(F)F.O=C([C@@H]1C[C@@H]2CCN(c3cccc(F)c3)C[C@H]2O1)N1CCCC1,Percent Effect,"30.3 µM, […]",-10.13%
Cc1cn2cc(-c3nc4c([nH]3)CCCNC4=O)nc2s1,Percent Effect,"30 µM, 30.03 µM",81.5%
CCC(=O)NCC(c1ccc(SC)cc1)N1CCc2sccc2C1 (stereo not drawn),Percent Effect,"30.3 µM, […]",-2.044%
CCc1noc(CS(=O)(=O)c2cccc(OC)c2)n1,Percent Effect,"30.3 µM, […]",-11.01%
CN(C)[C@@H]1CN(Cc2ccccn2)C[C@H]1c1cn(C)c2ccccc12.Cl,Percent Effect,"30.3 µM, […]",22.59%
Cc1nc(NCc2ccc(F)cc2)cc(C2CCCN2)n1.Cl (stereo not drawn),Percent Effect,"30.3 µM, […]",-9.094%
Cc1cc(NC(=O)Nc2ccc3c(ccn3CCN(C)C)c2)n(C)n1,Percent Effect,"30.3 µM, […]",55.17%
Cc1nnc([C@@]23CCO[C@@H]2CCN(S(=O)(=O)c2ccccc2)C3)o1,Percent Effect,"30.3 µM, […]",-46.55%
CCS(=O)(=O)c1ccccc1N1CCC(NC(C)=O)CC1,Percent Effect,"30 µM, 30.03 µM",4.915%
Cc1ccc(C(=O)N2C[C@@H]3CN(c4ncccn4)C[C@@H]3C2)cc1,Percent Effect,"30.3 µM, […]",-8.111%
O=C(NCc1cccs1)[C@H]1CO[C@H]2CCN(C3CCCC3)C[C@H]2C1.O=C(O)C(F)(F)F,Percent Effect,"30.3 µM, […]",-53.03%
Cc1nc(NCc2cccnc2)cc(C2COCCN2)n1 (stereo not drawn),Percent Effect,"30.3 µM, […]",-2.285%
Cc1nc[nH]c1CN1CCN(C(=O)CCC(F)(F)F)[C@H]2CS(=O)(=O)C[C@H]21,Percent Effect,"30 µM, 30.03 µM",50.6%
CN(c1ccc(CNC(=O)c2ccc(O)nc2)cc1)C1CCCCC1,Percent Effect,"30 µM, 30.03 µM",-19.08%
CNC(=O)c1ccc(C2CCCN(C(=O)c3sc(C)nc3C)C2)nc1 (stereo not drawn),Percent Effect,"30.3 µM, […]",-1.908%
Cc1ccc(S(=O)(=O)Nc2ccc(=O)n(C)c2)c(Br)c1,Percent Effect,"30.3 µM, […]",-36.73%
CC(C)(C)c1cnc(CN2CCC(CN3CCOCC3)CC2)o1,Percent Effect,"30.3 µM, […]",1.879%
CN1CCC(NC(=O)Cc2csc(C(C)(C)C)n2)CC1,Percent Effect,"30.3 µM, […]",4.768%
COc1ccc(F)cc1-c1ccccc1CC1CNCCNC1=O.Cl (stereo not drawn),Percent Effect,"30.3 µM, […]",-18.15%
COc1cccc(Nc2nc(C3CCNCC3)c3ccccn23)c1.Cl,Percent Effect,"30.3 µM, […]",24.37%
O=C(O)C(F)(F)F.O=C(c1cnoc1)N1CCC[C@]2(C[C@@H](Oc3ccccn3)CO2)C1,Percent Effect,"30 µM, 30.03 µM",-14.73%
COCCNc1cc(C2CCCNC2)ccn1.Cl (stereo not drawn),Percent Effect,"30.3 µM, […]",9.179%
NC1(C(=O)NCC2CCCN(Cc3cccc4nonc34)C2)CCC1 (stereo not drawn),Percent Effect,"30 µM, 30.03 µM",54.97%
Cc1cnc(N)c(C(=O)C2CCN(C(=O)c3ccccc3F)CC2)c1,Percent Effect,"30 µM, 30.03 µM",31.22%
CCN1CCn2c(C)cnc2C12CCN(C(=O)NC)CC2.O=C(O)C(F)(F)F,Percent Effect,"30.3 µM, […]",-20.19%
CCCNCc1cc2c(C)cc(C)cc2n2c(=O)n(C)nc12,Percent Effect,"30.3 µM, […]",24.54%
CCc1c(C)nn2c(O)cc(C3CCN(C(=O)c4cnn(C)c4)C3)nc12 (stereo not drawn),Percent Effect,"30.3 µM, […]",-13.28%
FC(F)(F)Oc1ccc(-c2c[nH]c([C@@H]3COCCN3)n2)cc1,Percent Effect,"30 µM, 30.03 µM",62.77%
CNc1nc(C2CCCN2C(C)=O)nc2c1CN(CCO)CC2.O=CO (stereo not drawn),Percent Effect,"30.3 µM, […]",20.17%
CN(C[C@@H]1CCC[C@@H]2CN(c3ncccn3)C[C@@H]21)C1CC1.O=C(O)C(F)(F)F,Percent Effect,"30.3 µM, […]",-3.838%
O=C(O)C(F)(F)F.O=C(c1cscn1)N1CCC2(CN(Cc3ccsc3)C2)C1,Percent Effect,"30 µM, 30.03 µM",-41.53%
Cn1cc(N2CC3(COCCN(Cc4nccs4)C3)OCC2=O)cn1.O=C(O)C(F)(F)F (stereo not drawn),Percent Effect,"30 µM, 30.03 µM",27.05%
CN(C)c1cccc(C2CCCN2CCCN2CCOC2=O)c1 (stereo not drawn),Percent Effect,"30.3 µM, […]",100.6%
O=C(O)C(F)(F)F.O=C(c1cccs1)N1CCCC2(COCCN(c3cccnc3)C2)C1 (stereo not drawn),Percent Effect,"30.3 µM, […]",-669.5%
O=C(CC1CCCC1)N1C[C@H](OCc2ccncc2)[C@H]2OCCC[C@H]21.O=C(O)C(F)(F)F,Percent Effect,"30 µM, 30.03 µM",-16.6%
COc1ccccc1CNc1ncc(-c2cc(C)no2)c(C(C)C)n1,Percent Effect,"30.3 µM, […]",-4.15%
O=C(O)c1cc(-c2ccc3c(c2)OCO3)cc(S(=O)(=O)NC2CC2)c1,Percent Effect,"30 µM, 30.03 µM",-10.73%
O=C(O)C(F)(F)F.O=C(c1ccc[nH]1)N1CCn2cc(CN3CCCC3)nc2C1,Percent Effect,"30 µM, 30.03 µM",-5.056%
O=C(Nc1ccccc1)c1ccc2c(c1)C1(CCCCC1)CN2.O=C(O)C(F)(F)F,Percent Effect,"30.3 µM, […]",97.07%
Cc1ccc(CN(CCCn2ccnc2)Cc2[nH]cnc2C)s1.O=C(O)CC(O)(CC(=O)O)C(=O)O,Percent Effect,"30.3 µM, […]",19.63%
CCCN(C(=O)c1cnccn1)c1nc2c(s1)CCc1c-2cnn1C,Percent Effect,"30.3 µM, […]",47.96%
COc1cc(C)c(C)cc1S(=O)(=O)NCC(O)c1cccn1C (stereo not drawn),Percent Effect,"30.3 µM, […]",93.04%
CCN1CCCC(O)(c2nc(C)c(CCOc3ccccc3Cl)s2)CC1 (stereo not drawn),Percent Effect,"30.3 µM, […]",33.23%
Cc1cc(C)n(CC2CN(Cc3nc4ccccc4s3)CCO2)n1 (stereo not drawn),Percent Effect,"30.3 µM, […]",18.1%
Cc1ccc(CN2CCC3(CC2)CC(CC(=O)NC(C)C)CO3)s1.O=C(O)C(F)(F)F (stereo not drawn),Percent Effect,"30.3 µM, […]",-52.98%
O=C(C1CCOCC1)N1C[C@H]2C[C@H](OCc3ccccc3)C[C@H]2C1,Percent Effect,"30.3 µM, […]",32.35%
CN(C)CCOCC1CN(Cc2ccsc2)Cc2nnn(C)c21.O=C(O)C(F)(F)F.O=C(O)C(F)(F)F (stereo not drawn),Percent Effect,"30.3 µM, […]",-20.25%
Cc1nccn1C1CCCN(C(=O)c2ccc(N(C)C)nn2)C1 (stereo not drawn),Percent Effect,"30.3 µM, […]",-14.31%
Cc1nc(C)n(C2CCCN(C(=O)c3ccc(O)nc3)C2)n1 (stereo not drawn),Percent Effect,10 µM,-79.94%
Cc1cc(C)n(C2CCCN(C(=O)c3ccc(NC4CC4)nc3)C2)n1 (stereo not drawn),Percent Effect,"30 µM, 30.03 µM",3.181%
Cc1nccn1C1CCCN(C(=O)c2ccc(N(C)C)nc2)C1 (stereo not drawn),Percent Effect,"30 µM, 30.03 µM",59.27%
Cc1nc(C)n(C2CCCN(C(=O)c3ccc(NC4CC4)nc3)C2)n1 (stereo not drawn),Percent Effect,"30 µM, 30.03 µM",56.19%
CN(C)c1ccc(C(=O)N2CCCC(n3cccn3)C2)cn1 (stereo not drawn),Percent Effect,"30.3 µM, […]",-20.71%
